# Reference: PubChem BioAssay AID1445 (SRMLSC, 2008)
# About 910 (0.41%) of roughly 220,000 compounds were called active. The sample holds actives, similar compounds and a random draw of the others, so the mix is not that of the screen. Potency and affinity values are given separately. A number with no mark means an inactive call.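 Rule for the calls: active = primary inhibition above the hit cutoff, then over 50% inhibition at one or more dose response concentrations (cut at about 23% in these data, passing the limit was not always enough); inconclusive = conflicting primary data, or primary hits not chosen for dose response; inactive = low primary inhibition, or under 50% at every dose.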 Where a SMILES comes first, the peptide text is derived from it. The star is where a group is joined. Boc = CC(C)(C)OC(=O)*
# Biological target: Aminopeptidase N (Plasmodium falciparum (isolate 3D7)) (UniProt O96935)
# Experiment: P. falciparum M1AAP inhibitors, biochemical, fluorogenic H-Leu-NHMec substrate, 1536-well (AID 1445);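 note: plate controls were DMSO full reaction for no effect and no enzyme background for full effect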
# Conditions: recombinant M1AAP, H-Leu-NHMec fluorogenic kinetic assay; at 30 µM, active compounds read high unless noted
# Sequence of Aminopeptidase N (Plasmodium falciparum (isolate 3D7)) (O96935 whole entry, looked up): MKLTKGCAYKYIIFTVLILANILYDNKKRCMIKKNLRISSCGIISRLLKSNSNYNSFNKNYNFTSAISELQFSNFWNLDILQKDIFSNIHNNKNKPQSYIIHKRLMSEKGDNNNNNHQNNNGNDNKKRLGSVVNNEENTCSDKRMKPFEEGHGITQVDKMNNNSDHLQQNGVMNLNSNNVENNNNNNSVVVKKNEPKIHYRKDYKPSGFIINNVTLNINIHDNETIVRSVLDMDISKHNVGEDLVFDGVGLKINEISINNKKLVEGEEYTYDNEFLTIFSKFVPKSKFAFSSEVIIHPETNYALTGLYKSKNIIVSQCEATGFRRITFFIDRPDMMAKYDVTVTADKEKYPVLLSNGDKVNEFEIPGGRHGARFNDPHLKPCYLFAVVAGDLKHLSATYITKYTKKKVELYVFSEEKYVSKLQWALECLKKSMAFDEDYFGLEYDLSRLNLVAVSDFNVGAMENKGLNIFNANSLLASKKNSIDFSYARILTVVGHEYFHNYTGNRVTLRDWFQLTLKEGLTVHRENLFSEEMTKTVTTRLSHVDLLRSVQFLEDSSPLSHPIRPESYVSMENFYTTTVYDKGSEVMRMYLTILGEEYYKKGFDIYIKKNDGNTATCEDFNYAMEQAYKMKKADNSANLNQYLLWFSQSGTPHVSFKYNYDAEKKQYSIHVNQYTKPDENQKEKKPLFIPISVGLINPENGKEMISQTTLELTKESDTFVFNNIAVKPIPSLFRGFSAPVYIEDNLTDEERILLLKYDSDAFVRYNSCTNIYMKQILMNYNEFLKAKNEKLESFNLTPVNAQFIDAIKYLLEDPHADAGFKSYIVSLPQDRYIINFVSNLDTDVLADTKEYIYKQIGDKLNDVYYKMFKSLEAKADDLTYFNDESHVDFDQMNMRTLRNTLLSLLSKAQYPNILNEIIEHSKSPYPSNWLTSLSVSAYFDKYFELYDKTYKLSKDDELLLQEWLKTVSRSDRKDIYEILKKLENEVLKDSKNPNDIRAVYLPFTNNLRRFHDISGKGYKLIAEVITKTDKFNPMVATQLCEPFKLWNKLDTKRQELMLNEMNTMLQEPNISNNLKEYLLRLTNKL
row,Structure (SMILES),inhibition
1,CC(C)CCNC(=O)c1nnc(Cc2ccc(Cl)cc2)o1,2.74%
2,Cc1cccc(C)c1NC(=O)CCCSc1nc2ccccc2s1,-3.68%
3,CCN(CC)C(C(=O)NC1CCCCC1)c1ccc(C)cc1 (stereo unspecified),-1.29%
4,COc1ccc(C(=O)N/N=C/c2c(CO)cnc(C)c2O)cc1,14.8%
5,CCC(O)(CC)C(=O)N/N=C/c1cc(Br)cc(Br)c1O,30.1%
6,CCS(=O)(=O)N1CCC(C(=O)NCc2ccc(F)cc2)CC1,5.77%
7,COc1ccc(NC(=O)c2oc3ccccc3c2NC(=O)C(C)(C)C)cc1,6.73%
8,COc1ccc(C2CC(=O)NC3=C2C(=O)CCC3)cc1Cl (stereo unspecified),-1.4%
9,COC(=O)c1ccc(Sc2ccc(C)cc2)c(N)c1,11.3%
10,COc1ccc(C=C2C(=O)c3ccccc3C2=O)cc1O,13.7%
11,Cc1ccc(NCc2nnc(SCC(=O)Nc3ncc(C)s3)n2CC2CCCO2)c(C)c1 (stereo unspecified),0.09%
12,Oc1[nH]c2ccccc2c1/C=N/N1CCCCC1,-0.99%
13,COc1ccc(NC(=O)Nc2ccccc2)cc1S(=O)(=O)N1CCCCC1,-0.57%
14,O=C(NC(=S)Nc1ccccc1C(F)(F)F)c1ccccc1F,-0.76%
15,Cc1ccsc1C1NC(=O)c2c(sc3c2CCCC3)N1 (stereo unspecified),-10.2%
16,O=S(=O)(Nc1nc2ccccc2nc1Nc1ccc2c(c1)OCCO2)c1cccs1,47.2% (active)
17,CCc1ccc(NC(=O)CSCCO)cc1,-0.74%
18,CCOC(=O)N1CCC(NC(=O)C2=CCN(S(=O)(=O)c3ccc(F)cc3)CC2)CC1,-3%
19,Cc1cc(/C=C2/C(=N)N3C(=NC2=O)SN=C3S(C)(=O)=O)c(C)n1-c1ccc(F)cc1,14.2%
20,CCOC(=O)Cc1csc(NC(=O)CC(C)(C)CC(=O)O)n1,-4.17%
21,O=C(Nc1cc(C(F)(F)F)ccc1Cl)C(Sc1nnc(-c2cccs2)o1)c1ccccc1 (stereo unspecified),-4.08%
22,COc1ccc(N2CCN(CC(=O)Nc3nnc(-c4ccccc4)s3)CC2)cc1,23.4% (active)
23,c1ccc(-c2nc3nc4ccccc4nc3n2CC2CCCO2)cc1 (stereo unspecified),15.8%
24,COc1cccc(OC)c1OCCNCCO,9.5%

row,Structure (SMILES),inhibition
1,N#CC1=C(N)C2=C(N3CCCCC3)CCCC2C1(C#N)C#N (stereo unspecified),27.6% (active)
2,FC(F)(F)c1nc2ccccc2[nH]1,-1.24%
3,CC1CCCCC1NC(=O)CSc1nnnn1-c1ccccc1 (stereo unspecified),2.02%
4,CCn1nnnc1NCc1ccc(N2CCCC2)cc1,5.58%
5,c1ccc(SCc2nc(-c3cccnc3)no2)cc1,2.83%
6,CCCCCOc1ccccc1C(=O)NCCC(=O)O,0.09%
7,CCCCCc1ccc(CC(=O)O)cc1,3%
8,CSCCC1C(C#N)=C(N)Oc2n[nH]c(-c3cccs3)c21 (stereo unspecified),23.8% (active)
9,Cc1c(C)c2ccc(Oc3ccc([N+](=O)[O-])cc3C(F)(F)F)c(C)c2oc1=O,6.61%
10,O=c1c(-c2c(O)cc(O)c3c(=O)cc(-c4ccc(O)cc4)oc23)c(-c2ccc(O)cc2)oc2cc(O)cc(O)c12,12%
11,Cc1c(Cc2ccccc2)c(=O)oc2cc(O)ccc12,22.2%
12,O=C(Nc1ccccc1)N1CCn2c1nc1ccccc12,3.81%
13,COc1ccc(/C=C2/C(=N)N3C(=NC2=O)Sc2cc(S(C)(=O)=O)ccc23)cc1OC,4.37%
14,O=C(N/N=C(/CC(=O)c1cccs1)C(F)(F)F)c1ccc(O)cc1,30.4%
15,Cc1nc2sc3c(c2c(=O)n1/N=C/c1cccnc1)CCCC3,2.58%
16,CCCS(=O)(=O)NCc1ccc2c(c1)cc(C)n2C,7.58%
17,CCCCC(CC)CNC(=O)C1CCCN(S(=O)(=O)c2cnc[nH]2)C1 (stereo unspecified),24.2% (active)
18,O=C(O)c1ccc(-c2nc(-c3ccccc3)c(-c3ccccc3)[nH]2)cc1,23.1%
19,O=C(CSc1nnc(-c2cccs2)o1)OCc1ccccc1,5.09%
20,N#Cc1c(NC(=O)CCN2C(=O)c3ccccc3C2=O)oc(-c2ccccc2)c1-c1ccccc1,5.82%
21,Cc1nn(C(=O)N2CCCCC2)c(C)c1CN1C(=O)c2ccccc2C1=O,-0.2%
22,Cn1c(O)c(C=NCC2CCNCC2)c(=O)n(C)c1=O,-0.42%
23,C[N+]1(CC(=O)OC2CCCCCCCCCCC2)CCCC1,32.9%
24,Nc1ccc(-c2nc3cc(N)ccc3s2)cc1,13%

row,Structure (SMILES),inhibition
1,O=C(O)c1cccc(S(=O)(=O)Nc2ccc3oc(=O)sc3c2)c1,89.5%
2,C/C(CC(=O)N1CCCC1)=N\NC(=O)c1cc2ccccc2cc1O,10.8%
3,O=C(O)c1ccc(Nc2nc(-c3cccnc3)nc3ccccc23)cc1,10.8%
4,O=[n+]1c2c(n([O-])c3ccccc31)CCCC2,2.78%
5,CC(=O)Nc1ccc(-c2ccccc2)s1,25.4% (active)
6,CCOC(=O)C1=C(C)NC2=C(C(=O)CCC2)C1c1ccc(O)c(OCC)c1 (stereo unspecified),-7%
7,CC(=O)N1CCN(c2ccc(NC(=O)C(C)Oc3ccc(Cl)cc3Cl)cc2)CC1 (stereo unspecified),4.51%
8,O=[N+]([O-])c1ccc(-c2ccc(/C=N/O)o2)cc1,2.25%
9,CC(=O)Nc1ccccc1-c1nc2ccc(C(=O)N3CCN(c4cc(C)ccc4C)CC3)cc2[nH]c1=O,4.66%
10,Brc1ccccc1-c1csnn1,2.07%
11,CCCc1nnc(NC(=O)CCC(=O)N2CCN(S(=O)(=O)c3ccc(C)cc3)CC2)s1,3.35%
12,CCOP(=O)(O)c1cccc(OCCOCCOc2cccc(P(=O)(O)OCC)c2)c1,-1.13%
13,COc1ccccc1NC(=O)Cc1noc(CSc2nnc(C)n2C)n1,-2.44%
14,CCCS(=O)(=O)N1CCCC(C(=O)c2cccc(Cl)c2)C1 (stereo unspecified),2.05%
15,O=S(=O)(Nc1cc(Sc2ncn[nH]2)c(O)c2ccccc12)c1ccccc1,13.5%
16,Cc1sc2ncnc(SCC(=O)N3CCC(c4noc5ccc(F)cc45)CC3)c2c1C,1.38%
17,O=C1N/C(=N/O)S/C1=C/c1cccc([N+](=O)[O-])c1,13.8%
18,C=CCOC(=O)C1=C[C@@H](c2coc3ccccc3c2=O)C[C@@H](OCc2ccc(CO)cc2)O1,6.22%
19,Nc1c(S(=O)(=O)c2ccccc2)c2nc3ccccc3nc2n1Cc1ccco1,21.5%
20,CN(Cc1c(F)cccc1Cl)c1ccc(S(=O)(=O)N2CCOCC2)cn1,-2.07%
21,CCOc1ccccc1N(C(=O)Nc1ccc(Cl)cc1)C1=NCCS1,-3.04%
22,Nc1ccc(-c2ccc(C(=O)O)s2)cn1,28.6%
23,CCOC(=O)COc1ccccc1/C=C\[N+](=O)[O-],11.9%
24,CC(=O)c1cccc(NC(=O)N2CCCC2C(=O)Nc2cccc(C)c2)c1 (stereo unspecified),1.86%

row,Structure (SMILES),inhibition
1,O=c1c2ccccc2nc(COc2ccccc2)n1/N=C/c1ccc(O)c(O)c1,14.6%
2,COC(=O)CN1C(=O)C2(C(C#N)=C(N)Oc3cc(C)oc(=O)c32)c2ccccc21 (stereo unspecified),1.21%
3,CCOC(=O)c1ccc(NC(=O)CSc2ncccn2)cc1,25.8% (active)
4,O=C(O)c1ccc(N2C(=O)c3[nH]nc(-c4ccccc4)c3C2c2ccccc2)cc1 (stereo unspecified),2.78%
5,CCOc1ccc(NC(=O)c2ccccc2NC(=O)CN(C)CC(=O)Nc2ccc(C)cc2)cc1,1.3%
6,CCOc1ccc(N2CC(C(=O)Nc3ccc(S(=O)(=O)Nc4ncccn4)cc3)CC2=O)cc1 (stereo unspecified),20.6%
7,COC(=O)c1ccc(CSc2nc(C(F)(F)F)c3c(c2C#N)CCC3)o1,3.42%
8,COc1ccc(Nc2nc3ccccc3nc2NS(=O)(=O)c2cccs2)cc1,10.1%
9,Cc1ccc(CNC(=O)C(Cc2ccccc2)NS(=O)(=O)c2cccs2)cc1 (stereo unspecified),-3.28%
10,NS(=O)(=O)c1ccc(NC(=O)COC(=O)CCNC(=O)NC23CC4CC(CC(C4)C2)C3)cc1,2.67%
11,Cc1cc(C(=O)Nc2sc3c(c2C#N)CCC3)no1,23.7% (active)
12,COc1ccc(-c2csc(/C(C#N)=C\c3ccc(O)c([N+](=O)[O-])c3)n2)cc1OC,3.12%
13,CCN(CC)CCCNc1oc(-c2ccccc2[N+](=O)[O-])nc1C#N,9.93%
14,COC(=O)C(Cc1ccccc1)NC(=O)C(CC(C)C)NC(=O)OC(C)(C)C (stereo not drawn) (Boc-Leu-Phe-OMe; configuration not given here),-2.73%
15,COc1ccc(N=C2NC(=O)/C(=C/c3ccco3)S2)cc1,7.45%
16,COc1ccc2cc(CN(C(=O)Nc3ccccc3)C3CCCC3)c(=O)[nH]c2c1,10.9%
17,CCCCCCCCCc1nc2sc3c(c2c(=O)n1NC(=O)c1ccc([N+](=O)[O-])cc1)CC(C)(C)OC3,3.87%
18,O=C(CNC(=O)c1ccc(F)cc1)Nc1ccccc1C(F)(F)F,-1.13%
19,CC(C)C(=O)N(c1cc2sc(=O)oc2c2ccccc12)S(=O)(=O)c1cccs1,23.3% (active)
20,CCOc1cc(N2CCOCC2)c(OCC)cc1NC(=O)C(NC(=O)c1ccco1)C(C)C (stereo unspecified),8.28%
21,NC(=O)CC(NC(=O)Cc1ccc(Br)cc1)c1ccc(N2CCN(c3ccccc3)CC2)c([N+](=O)[O-])c1 (stereo unspecified),7.14%
22,Cc1cc(Cl)n2c(nc3ccccc32)c1C#N,-0.99%
23,COc1ccc(CNC(=O)C(c2ccncc2)N(C(=O)Cc2cccs2)c2ccccc2C)cc1 (stereo unspecified),-1.48%
24,CCCCCCn1c(N2CCC(C(N)=O)CC2)nc2c1c(=O)[nH]c(=O)n2C,-0.78%
